Laboratory results from PubChem BioAssay (NCI).
This is part of a sample that, as a whole, favours compounds with a hit. Of some 83,000 tested, about 20% had one in any assay.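 In brief: 96-well plates, 48 h treatment, single concentration, percent growth endpoint.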 The source made the active and inactive calls. The calls were made as follows: active = growth percent below 10; inactive = the rest.

Legend:
Assay in all cases: NCI-60 one-dose screen, 48 h (100 = growth as untreated, 0 = no growth, -100 = all killed)
Details in all cases: 10 µM unless noted
HCT-15 colon = test system: HCT-15 colon
HT29 colon = test system: HT29 colon
SNB-75 CNS = test system: SNB-75 CNS
SNB-19 CNS = test system: SNB-19 CNS
U251 CNS = test system: U251 CNS
PC-3 prostate = test system: PC-3 prostate
SK-MEL-5 melanoma = test system: SK-MEL-5 melanoma
UACC-62 melanoma = test system: UACC-62 melanoma
LOX IMVI melanoma = test system: LOX IMVI melanoma
SK-MEL-28 melanoma = test system: SK-MEL-28 melanoma

Measured: growth

O=c1oc2ccccc2cc1-c1csc(N=Nc2c(O)[nH]c3ccc(Cl)cc23)n1
inactive: HCT-15 colon 99.5% | HT29 colon 101% | SNB-75 CNS 93.3% | SNB-19 CNS 99.2% | U251 CNS 94.6% | PC-3 prostate 100% | SK-MEL-5 melanoma 104% | UACC-62 melanoma 98.2% | LOX IMVI melanoma 97.7% | SK-MEL-28 melanoma 103%

CC(=O)OC[C@H](O)[C@@]1(O)CC[C@H]2[C@@H]3CCC4=CC(=O)CC[C@]4(C)[C@H]3[C@@H](O)C[C@@]21C
inactive: HCT-15 colon 105% | HT29 colon 101% | SNB-75 CNS 117% | SNB-19 CNS 109% | U251 CNS 111% | PC-3 prostate 95.4% | SK-MEL-5 melanoma 101% | UACC-62 melanoma 104% | LOX IMVI melanoma 103% | SK-MEL-28 melanoma 114%

Cc1c(NCC(=O)Nc2nc3ccccc3[nH]2)c(=O)n(-c2ccccc2)n1C
inactive: HCT-15 colon 94.5% | HT29 colon 105% | SNB-75 CNS 94.3% | SNB-19 CNS 97% | U251 CNS 96.7% | PC-3 prostate 92.7% | SK-MEL-5 melanoma 100% | UACC-62 melanoma 102% | LOX IMVI melanoma 97.1% | SK-MEL-28 melanoma 110%

COc1ccc(S(=O)(=O)c2ccc(C(N)=O)cc2)cc1NC(=O)c1[nH]c(C)c2c1CCCCC2=O
active: SNB-75 CNS -13.8%
inactive: HCT-15 colon 99.6% | HT29 colon 32.6% | SNB-19 CNS 60.2% | U251 CNS 38.6% | PC-3 prostate 68% | SK-MEL-5 melanoma 48.5% | UACC-62 melanoma 17% | LOX IMVI melanoma 32% | SK-MEL-28 melanoma 67.5%

COc1cc(C2C3=C(COC3=O)N(CCO)c3cc4c(cc32)OCO4)cc(OC)c1O (stereo not given)
inactive: HCT-15 colon 44.8% | SNB-19 CNS 41.5% | U251 CNS 21.4% | PC-3 prostate 29.5% | SK-MEL-5 melanoma 29.3% | UACC-62 melanoma 26.2% | LOX IMVI melanoma 40.1% | SK-MEL-28 melanoma 59.5%
active: HT29 colon 8.44% | SNB-75 CNS -11.3%

CCOC(=O)c1[nH]c2cc(Cl)ccc2c1[C@@H](C(=O)NC(C)(C)C)N(CC)C(=O)CCCCC#Cc1cccc2c1CN(C1CCC(=O)NC1=O)C2=O (stereo not given in full)
inactive: SNB-19 CNS 28.2% | U251 CNS 27.8% | PC-3 prostate 11.7% | UACC-62 melanoma 27.2% | SK-MEL-28 melanoma 29.6%
active: HCT-15 colon -2.23% | HT29 colon 8.65% | SNB-75 CNS 0.961% | SK-MEL-5 melanoma -53.4% | LOX IMVI melanoma 8.52%

COC(=O)c1c2c(c(C)[n+]([O-])c1C)C(=O)C=C(NCc1cccc(Cl)c1)C2=O
active: HCT-15 colon -66.9% | HT29 colon 3.61% | SNB-75 CNS -95.4% | SNB-19 CNS -53.4% | U251 CNS -20.7% | PC-3 prostate -1.7% | SK-MEL-5 melanoma -97.1% | UACC-62 melanoma -68% | LOX IMVI melanoma -57.5% | SK-MEL-28 melanoma -1.27%

O=c1onc(-c2ccccc2)c2ccccc12
inactive: HCT-15 colon 115% | HT29 colon 109% | SNB-75 CNS 109% | SNB-19 CNS 104% | U251 CNS 98.7% | PC-3 prostate 102% | SK-MEL-5 melanoma 103% | UACC-62 melanoma 103% | LOX IMVI melanoma 97.5% | SK-MEL-28 melanoma 103%

Cc1oc2c(c1C(=O)N1CC[C@@H](N)C1)C(=O)c1c(c(O)c3ccccc3c1O)C2=O
inactive: HCT-15 colon 20.7% | HT29 colon 11.3% | SNB-75 CNS 31.8% | SNB-19 CNS 40% | U251 CNS 23.8% | PC-3 prostate 10.9% | SK-MEL-5 melanoma 42.7% | UACC-62 melanoma 55.2% | LOX IMVI melanoma 24.9% | SK-MEL-28 melanoma 62.9%

O=C1CC(c2ccsc2)c2snc(-c3ccc(Cl)cc3)c2N1 (stereo not given)
active: HT29 colon 3.6% | SNB-75 CNS -6.98%
inactive: HCT-15 colon 21.9% | SNB-19 CNS 64.4% | U251 CNS 27.7% | PC-3 prostate 24% | SK-MEL-5 melanoma 18.1% | UACC-62 melanoma 30.8% | LOX IMVI melanoma 51.8% | SK-MEL-28 melanoma 45.4%

COc1ccc(-c2nc3sccn3c2/C=C/C(=O)c2cc(OC)c(OC)c(OC)c2)cc1OC
inactive: HCT-15 colon 22% | SNB-19 CNS 28.5% | U251 CNS 10% | PC-3 prostate 22.6% | UACC-62 melanoma 15.3% | SK-MEL-28 melanoma 53.2%
active: HT29 colon 4.2% | SNB-75 CNS -8.25% | SK-MEL-5 melanoma 5.76% | LOX IMVI melanoma 9.65%

O=C1c2c(c3c4cc(Br)ccc4[nH]c3c3ccc4ccccc4c23)C(=O)N1O
inactive: HCT-15 colon 85.4% | HT29 colon 30% | SNB-75 CNS 79.8% | SNB-19 CNS 85.1% | U251 CNS 68.5% | PC-3 prostate 79% | SK-MEL-5 melanoma 96.7% | UACC-62 melanoma 59.9% | LOX IMVI melanoma 67.8% | SK-MEL-28 melanoma 106%

O=C1c2[nH]cc(CN[C@@H]3CCCN3)c2C(=O)c2c1c(O)c1ccccc1c2O
active: HCT-15 colon -38.9% | HT29 colon -98.4% | SNB-75 CNS -71.6% | SNB-19 CNS -84.9% | U251 CNS -98.9% | PC-3 prostate -95.1% | SK-MEL-5 melanoma -89.8% | UACC-62 melanoma -100% | LOX IMVI melanoma -93% | SK-MEL-28 melanoma -100%

Cc1c(C(=O)Nc2nc(-c3ccccc3)cs2)nnn1-c1ccccc1Br
active: SK-MEL-5 melanoma -68.6% [50 µM]
inactive: HCT-15 colon 29.5% [50 µM] | HT29 colon 16.3% [50 µM] | SNB-75 CNS 67.8% [50 µM] | SNB-19 CNS 61.1% [50 µM] | U251 CNS 50.8% [50 µM] | PC-3 prostate 44.8% [50 µM] | UACC-62 melanoma 39.4% [50 µM] | LOX IMVI melanoma 12% [50 µM] | SK-MEL-28 melanoma 44.5% [50 µM]

COc1cc(/C=C/c2cc(/C=C/c3ccc(O)c(OC)c3)n(-c3ccccc3)n2)ccc1O
active: HCT-15 colon -3.38% | HT29 colon -52.4% | SNB-75 CNS -53.2% | SNB-19 CNS 1.18% | U251 CNS 1.47% | PC-3 prostate -33.1% | SK-MEL-5 melanoma -86.5% | UACC-62 melanoma -84.4% | LOX IMVI melanoma -37.1% | SK-MEL-28 melanoma -6.73%

COc1cc(-c2nc(SC(C)C)nc(Nc3cccc(C)c3)c2C#N)cc(OC)c1OC
inactive: HCT-15 colon 103% | HT29 colon 98.7% | SNB-75 CNS 109% | SNB-19 CNS 103% | U251 CNS 106% | PC-3 prostate 98.6% | SK-MEL-5 melanoma 102% | UACC-62 melanoma 95.2% | LOX IMVI melanoma 97.2% | SK-MEL-28 melanoma 107%

O=C(O)C[C@H](O)C[C@H](O)/C=C/c1c(C2CC2)nc2ccccc2c1-c1ccc(F)cc1
inactive: HCT-15 colon 46.5% | HT29 colon 107% | SNB-75 CNS 103% | SNB-19 CNS 74.9% | U251 CNS 42.8% | PC-3 prostate 26.9% | SK-MEL-5 melanoma 67.6% | UACC-62 melanoma 19.5% | LOX IMVI melanoma 34.5% | SK-MEL-28 melanoma 113%

Cc1nc(-c2ccccc2)cc2c(O)c(C(=O)N/N=C/Cc3ccccc3)[nH]c(=O)c12
inactive: HCT-15 colon 106% | HT29 colon 93.8% | SNB-75 CNS 90.7% | SNB-19 CNS 110% | U251 CNS 98.8% | PC-3 prostate 90% | SK-MEL-5 melanoma 107% | UACC-62 melanoma 109% | LOX IMVI melanoma 95.7% | SK-MEL-28 melanoma 115%

CC1SC(c2ccc(Cl)cc2)N(CCc2cccs2)C1=O (stereo not given)
inactive: SNB-19 CNS 12.4%
active: HCT-15 colon 1.46% | HT29 colon -40.2% | SNB-75 CNS -9.5% | U251 CNS -8.49% | PC-3 prostate -1.67% | SK-MEL-5 melanoma -99.2% | UACC-62 melanoma -46.3% | LOX IMVI melanoma -85.2% | SK-MEL-28 melanoma 8.16%

CN1CCN(C)c2cncc(Br)c2C1=O
inactive: HCT-15 colon 105% | HT29 colon 107% | SNB-75 CNS 101% | SNB-19 CNS 106% | U251 CNS 106% | PC-3 prostate 103% | SK-MEL-5 melanoma 101% | UACC-62 melanoma 105% | LOX IMVI melanoma 102% | SK-MEL-28 melanoma 110%

COc1ccc(C2=NOC(CC(=O)N(CCO)CCO)C2)cc1OC1CCCC1 (stereo not given)
inactive: HCT-15 colon 98.6% | HT29 colon 110% | SNB-75 CNS 86.5% | SNB-19 CNS 97% | U251 CNS 97.5% | PC-3 prostate 95.5% | SK-MEL-5 melanoma 94.1% | UACC-62 melanoma 100% | LOX IMVI melanoma 103% | SK-MEL-28 melanoma 119%

COc1ccc(C2OCC(C)(C)CO2)cc1OC
inactive: HCT-15 colon 106% | HT29 colon 109% | SNB-75 CNS 102% | SNB-19 CNS 112% | U251 CNS 94.8% | PC-3 prostate 95% | SK-MEL-5 melanoma 96.5% | UACC-62 melanoma 99.9% | LOX IMVI melanoma 95.2% | SK-MEL-28 melanoma 121%

O=C1NC(=S)S/C1=C\c1cccc([N+](=O)[O-])c1
inactive: HCT-15 colon 93.3% | HT29 colon 109% | SNB-75 CNS 83.8% | SNB-19 CNS 98% | U251 CNS 92.7% | PC-3 prostate 88.1% | SK-MEL-5 melanoma 89.9% | UACC-62 melanoma 70% | LOX IMVI melanoma 88.9% | SK-MEL-28 melanoma 112%

CCOC(=O)c1cn2c3c(cc(F)cc3c1=O)C(CC)c1ccccc1C2 (stereo not given)
inactive: HCT-15 colon 57.8% | HT29 colon 95.9% | SNB-75 CNS 92.3% | SNB-19 CNS 103% | U251 CNS 83.8% | PC-3 prostate 81.6% | SK-MEL-5 melanoma 63.7% | UACC-62 melanoma 105% | LOX IMVI melanoma 84.9% | SK-MEL-28 melanoma 98.9%

CCCCCCCCCCCCCCn1c2ccccc2c2c3c(c4c5cc(OC)ccc5oc4c21)C(=O)NC3=O
inactive: HCT-15 colon 94.9% | HT29 colon 103% | SNB-75 CNS 81.4% | SNB-19 CNS 105% | U251 CNS 99.8% | PC-3 prostate 107% | SK-MEL-5 melanoma 102% | UACC-62 melanoma 101% | LOX IMVI melanoma 103% | SK-MEL-28 melanoma 107%
